This is a sample that favours compounds with a hit; in the whole collection about 8.8% have one here.
KB-3-1 tox: qHTS assay for MDR1-selective chemotherapeutics: Primary screen using the parental adenocarcinoma cell KB-3-1 | actives 1.4% (n = 400,000) | KB-3-1 viability, CellTiter-Glo ATP luminescence, 72 h | Potency, µM (top dose mostly 46.1 µM), hits mostly cytotoxic; also: nearly all actives have a fitted effect of over 60% in size
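KB-3-1 parental drug-naive adenocarcinoma cells in DMEM/10% FBS, incubated 72 h at 37 C with pin-transferred compounds across a concentration series. Viability by CellTiter-Glo luminescence; concentration-response curves fitted after normalization.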
HT1080 IDH1KD tx: qHTS for induction of synthetic lethality in tumor cells producing 2HG: qHTS for the HT-1080-IDH1KD cell line. HT-1080 IDH1 knockdown viability, ATP luminescence, 48 h. actives 2% (n = 360,000). Potency, µM (series often up to 46.1 µM), most hits filed as cytotoxic. AID 686971, 2013
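IDH1KD HT-1080 cells, 750/well, RPMI + 5% FBS; compound pinned after 2 h settling; 48 h, 37 °C; CellTiter-Glo luminescence; % activity normalised to DMSO and no-cell wells; curves fitted, classed by r2 and efficacy.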
IL-1B inflam inh: qHTS for Inhibitors of Inflammasome Signaling: IL-1-beta AlphaLISA Primary Screen | THP-1 LPS/ATP IL-1B secretion, AlphaLISA, 16 h; hits give low values | activity change, % at 57.5 µM | actives 4.7% (n = 360,000); in the data active = activity change below about -50%; inconclusive = mostly about -30% to -49%
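Secreted IL-1B measured by AlphaLISA bead assay after 16 h compound exposure of THP-1 cells; compounds (final up to 57.5 uM) added 1 h before LPS (250 ng/mL) and ATP (1.25 mM) stimulation; lower signal means less secretion.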
HT1080NT lethal: qHTS for induction of synthetic lethality in tumor cells producing 2HG: qHTS for the HT-1080-NT fibrosarcoma cell line | Potency, µM (titrated, usually from 46.1 µM), most hits filed as cytotoxic | HT-1080-NT fibrosarcoma viability, CellTiter-Glo ATP luminescence, 48 h | AID 686970, 2013 | actives 1.6% (n = 360,000);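 also: NT is the 2HG producing partner of a matched IDH1 knockdown line; nearly all actives have a fitted effect of over 55% in size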
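Compounds were tested in concentration-response format on HT-1080-NT cells for 48 hours at 37 degrees C. Cell viability came from CellTiter-Glo luminescence; curves were classified by r2, response magnitude and activity.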
KB-V1 cytotox: qHTS assay for MDR1-selective chemotherapeutics: Primary screen using the drug-selected MDR subline cells KB-V1; KB-V1 MDR cells viability, CellTiter-Glo, 72 h; Potency, µM (series often up to 46.1 µM), most hits filed as cytotoxic; actives 3.4% (n = 400,000); also: nearly all actives have a fitted effect of over 60% in size
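Cytotoxicity via CellTiter-Glo luminescence after 72 h compound exposure at 37 degrees C. Cells: drug-selected KB-V1 line, DMEM phenol-red free plus 10% FBS. Compounds tested at multiple concentrations; normalized data fitted to concentration-effect curves.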
A number is an active result; n = inactive; u = inconclusive; x = not tested or not shown; [ ] = dose if it differs, or a comment. Unless noted, calls follow the shape of the dose curve; as a rule, active = well fitted curve in the direction sought with a large enough effect; inconclusive = small, poorly fitted or top-dose-only effect, or another doubt; inactive = no such curve, though single readings can be large; an effect the other way counts as inactive or inconclusive.

SMILES | KB-3-1 tox | HT1080 IDH1KD tx | IL-1B inflam inh | HT1080NT lethal | KB-V1 cytotox
CCC(CCc1ccccn1)C(=O)c1ccccc1 (stereo not drawn) | n | n | n | n | u
COC(=O)c1c(SCC(=O)Nc2cccc(Cl)c2C)[nH]c2ccccc2c1=O | n | x | x | x | n
CCOC(=O)c1c(-c2ccc(F)cc2)csc1NC(=O)CCN1CCOCC1 | n | n | n | n | 15µM
COc1ccc(S(=O)(=O)Nc2ccc(C)cc2)cc1N(C)S(=O)(=O)c1ccc(Cl)cc1 | u | n | -60 | u | u
Cc1noc2ncnc(N3CCCC3)c12 | n | n | n | n | n
O=C(CC1C(=O)NCCN1C(=O)Nc1ccccc1)Nc1cc(Cl)cc(Cl)c1 (stereo not drawn) | n | 26µM | u | 16µM | n
c1ccc(-n2nnnc2-c2cccc3ccccc23)cc1 | x | 8.2µM | n | 5.8µM | x
CCCC(=O)c1cc2c(cc1NC(=O)CC)OCCO2 | n | n | n | n | n
CCC(C)(c1nnnn1-c1c(C)cccc1C)N(N=O)c1ccccc1Cl (stereo not drawn) | u | n | n | n | 18µM
Cc1cccc(CS(=O)(=O)c2ncc(Cl)c(C(=O)NCc3ccccc3)n2)c1 | n | u | -97 | 26µM | n
COc1cccc(Cn2cnc(-c3ccccc3OC)c2-c2cc(C)cc(C)c2)c1 | u | u | n | u | u
CC1(C)CC(=O)C2=C(C1)Nc1cc3c(cc1C2c1ccc(F)cc1)OCO3 (stereo not drawn) | n | n | n | n | n
CC(C)c1ccc(NC(=O)Nc2nc(C(C)N)cs2)cc1 (stereo not drawn) | n | 21µM | u | u | n
COc1ccc(NC(=O)COC(=O)C(NC(=O)c2ccc(C)cc2)C(C)C)cn1 (stereo not drawn) | n | n | n | n | 14.6µM
O=C(CSc1nccn(-c2ccc(Br)cc2)c1=O)NCc1ccccc1 | n | n | n | n | 13µM
COC(=O)[C@@]12C[C@@H](CC(=O)NCCC(C)C)C(=O)N(CCc3ccc(OC)c(OC)c3)C1=CCC(C)(C)C2 | n | n | x | n | u
CCCCC12CN3CC(C)(CN(C1)C31C(=O)N(C)c3ccc(C)cc31)C2=O (stereo not drawn) | n | n | n | n | 9.2µM
O=C(c1ccco1)N1CCN(c2ncnc3scc(-c4cccs4)c23)CC1 | n | 7.9µM | n | 11µM | u
Cc1ccc(S(=O)(=O)NC(CC(=O)O)c2cccs2)cc1 (stereo not drawn) | n | n | n | n | n
CCn1nc(C)c(NC(=O)c2cnn3c(C(F)F)cc(-c4ccccc4)nc23)c1C | u | n | n | n | n
CCN(CC)C(=O)c1[nH]cnc1C(=O)NC1CCN(C(=O)OC(C)(C)C)CC1 | n | n | n | n | n
CCOc1ccc(CNC(=O)CCn2c(=O)oc3ccccc32)cc1 | n | n | n | n | 23.1µM
COC(=O)c1ccc(NC(=O)C(=O)NCCc2csc(-c3ccc(F)cc3)n2)cc1 | n | x | x | x | n
O=C(O)c1cc([N+](=O)[O-])ccc1N1CCCCC1 | n | n | n | n | n
CNC(=O)C[C@@H]1C(=O)N(c2ccc(OC)cc2)CC1(C)C | n | n | n | n | n
SMILES | KB-3-1 tox | HT1080 IDH1KD tx | IL-1B inflam inh | HT1080NT lethal | KB-V1 cytotox
COc1nc(N/N=C/c2ccc(-c3ccccc3[N+](=O)[O-])o2)nc(N2CCOCC2)n1 | u | n | n | n | u
Cc1[nH]c2ccccc2c1CN1CCC(Cc2ccccc2)CC1 | n | 23µM | -85 | u | 18µM
CCS(=O)(=O)NC(C)C(c1cccs1)N1CCN(c2ccc(OC)cc2)CC1 (stereo not drawn) | n | n | n | n | n
Cc1ccc(C2=NN(Cc3nnc(-c4ccccc4)o3)C(=O)SC2)cc1 | n | n | n | n | 13µM
O=c1[nH]c(Cc2ccccc2)nc2scc(-c3ccccc3)c12 | n | n | n | n | n
COc1ccc(-c2cc3nc4n(c(=O)c3s2)CCC4)cc1 | n | n | n | n[9.24 µM] | n
CCCCNCCOc1ccccc1-c1ccccc1 | n | n | -60 | n | n
C/C(=N\NC(=O)c1ccc(Cl)cc1)c1ccc2[nH]ccc2c1 | n | n | n | n | n
CN(CC#CC1(O)c2ccccc2-c2ccccc21)Cc1ccccc1 | n | n | n | n | 8.2µM
O=C(NCc1ccco1)C(=O)NCC1OCCCN1S(=O)(=O)c1ccccc1 (stereo not drawn) | n | n | n | n | n
O=C(Nc1nnc(S(=O)(=O)N2CCCC2)s1)c1ccc(F)cc1 | n | x | x | x | n
O=C(NCc1cccnc1)/C(=C/c1ccc(-c2ccc(Cl)cc2)o1)S(=O)(=O)c1ccccc1 | n | 5.6µM | -106 | 6.3µM | u
CN(CCc1ccccc1)C(=O)c1ccc(NC(=O)Cc2ccc(NC(=O)C3CCN(C(=O)C4CC4)CC3)cc2)cc1 | n | n | -56.1 | n | n
COc1ccccc1NS(=O)(=O)c1cc(NC(=O)c2ccccc2C)ccc1N1CCOCC1 | n | n | n | n | 8.2µM
CCOC(=O)C1CCN(C(=O)CNC(=O)Cn2c(C)cc3ccccc3c2=O)CC1 | n | n | n | n | n
CC(=O)N1CCC2(CC1)OC(=O)C(C)=C2C(=O)Nc1cccc(Cl)c1C | n | x | x | x | n
Cc1ccc(C(=O)Sc2cccccc2=O)cc1 | u | 1.6µM | -97 | u | 2.6µM
CCCCCn1c(N2CCC(Cc3ccccc3)CC2)nc2c1c(=O)[nH]c(=O)n2C | u | u | -87 | 21µM | u
CCNC(=O)n1nccc1C(C)Oc1ccc(Cl)cc1 (stereo not drawn) | n | n | n | n | u
Cn1c(SCC(=O)N2CCN(c3ccccc3)CC2)nnc1-c1ccncc1 | n | n[9.24 µM] | n | n | n
COc1ccc(N2CCN(C(c3cccs3)C(C)NS(=O)(=O)c3ccccc3)CC2)cc1 (stereo not drawn) | 20.6µM | n | n | n | u
COc1ccc(-c2csc(N(CCCN(C)C)C(=O)c3ccc(OC)c(OC)c3)n2)cc1 | n | n | n | n | n
O=C(CSc1nc2ccccc2c(=O)n1CCCN1CCOCC1)NCCc1ccccc1 | n | n | n | n | n
c1cncc(N=c2scc(-c3cccc4ccccc34)n2CCCn2ccnc2)c1 | n | n | n | u | 11.6µM
Cc1cc(C)n(CCc2nc(-c3ccc(C(C)(C)C)cc3)cs2)n1 | n | n | -51 | n | 16µM
Cc1cccc(C)c1NC(=O)c1c(C)nn(-c2ccccc2)c1Cl | n | n | n | n | 15µM
Cc1nc2c(C(=O)N3CCCC3)cnn2c(C)c1Cc1c(F)cccc1Cl | n | n | n | n | 23µM
O=C(NCC(c1ccccc1Cl)N1CCCC1)C1CCN(C(=O)Nc2ccccc2)CC1 (stereo not drawn) | n | n | n | n | n
Cc1ccc(C(=O)NCC(=O)OCC(=O)Nc2ccccc2[N+](=O)[O-])cc1 | n | n | n | n | n
O=C1Cc2cc(S(=O)(=O)N3CCNCC3)ccc2N1 | n | n | n | n | n

Bioassay records (PubChem)
